Our source for the outcome and AC50 values is PubChem BioAssay (EPA / NIEHS).

Each structure is given as a SMILES string. Results filed as inconclusive are left out. More than one record can exist for a structure, and the calls need not agree. Active and inactive are the calls of the source. How the source made its calls: active means hit-call score of the fitted dose curve at least 0.9, where 1 is the maximum; inconclusive means response in the unintended direction; inactive means score below 0.9.

The target in experiment [1] is Cellular tumor antigen p53 (Homo sapiens) (UniProt P04637). The experiment can be described thus: TOX21_p53_BLA_p2_ratio: Tox21 HCT-116 p53 Agonism Beta-lactamase Assay, Ratio, Phase 2 (AID 2283592). A digest of the protocol:
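HCT116 cells carrying a p53-responsive beta-lactamase reporter were plated, incubated 5 h at 37C, then dosed with compounds in DMSO (217-fold dilution) for 16 h. CCF4-AM substrate was added for 2 h at room temperature; the 460/530 nm emission ratio gave gain-of-signal activity relative to DMSO.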

A short description of experiment [2]: TOX21_p53_BLA_p3_viability: Viability Assessment in the Tox21 HCT-116 p53 Agonism Beta-lactamase Assay, Phase 3 (AID 2283593).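 Further: cells exposed to compound for 16 h before reading.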 A digest of the protocol: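 HCT116 cells, 4000/well, dosed 5 h after plating by pin transfer (217-fold dilution from DMSO stock) and incubated 16 h at 37C, 5% CO2. Viability read as ATP luminescence with CellTiter-Glo after 30 min at room temperature.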

For experiment [3], the target named is Cellular tumor antigen p53 (Homo sapiens) (UniProt P04637). In words: TOX21_p53_BLA_p3_ratio: Tox21 HCT-116 p53 Agonism Beta-lactamase Assay, Ratio, Phase 3 (AID 2283596). A digest of the protocol: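 HCT116 p53-bla cells (4000/well) given compound in DMSO (217-fold dilution) after 5 h, incubated 16 h at 37C. CCF4-AM substrate 2 h at room temperature; 460/530 nm emission ratio, gain fitted against DMSO.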

Experiment [4] can be described thus: TOX21_p53_BLA_p4_viability: Viability Assessment in the Tox21 HCT-116 p53 Agonism Beta-lactamase Assay, Phase 4 (AID 2283597).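 Further: hits lower the luminescence signal meaning cytotoxicity.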 A digest of the protocol:
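HCT116 p53-bla cells (4000/well) rested 5 h at 37C, then received compounds in DMSO (217-fold dilution) for 16 h at 37C, 5% CO2. CellTiter-Glo was added after the CCF4-AM read, and luminescence was read after 30 min at room temperature.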

The target in experiment [5] is Cellular tumor antigen p53 (Homo sapiens) (UniProt P04637). In words: TOX21_p53_BLA_p5_ratio: Tox21 HCT-116 p53 Agonism Beta-lactamase Assay, Ratio, Phase 5 (AID 2283599). A digest of the protocol:
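HCT-116 p53-bla cells (4000/well) plated 5 h, dosed with compound (217-fold DMSO dilution) for 16 h at 37 C; CCF4-AM substrate 2 h at room temperature. Activity is the 460/530 nm emission ratio (405 nm excitation), fitted in gain-of-signal direction versus DMSO.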

Experiment [6] is described as follows: TOX21_p53_BLA_p5_viability: Viability Assessment in the Tox21 HCT-116 p53 Agonism Beta-lactamase Assay, Phase 5 (AID 2283600). A digest of the protocol: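 Cells were plated at 4000/well, rested 5 h at 37C, then given compounds in DMSO (217-fold dilution) for 16 h at 37C, 5% CO2. Following the CCF4-AM beta-lactamase read, CellTiter-Glo was added and luminescence was read after 30 min at room temperature.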

Experiment [7] has as its target Cellular tumor antigen p53 (Homo sapiens) (UniProt P04637). The experiment can be described thus: TOX21_p53_BLA_p4_ratio: Tox21 HCT-116 p53 Agonism Beta-lactamase Assay, Ratio, Phase 4 (AID 2283601). A digest of the protocol:
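HCT-116 p53 beta-lactamase reporter cells (4000/well) preincubated 5 h, then compound (217-fold dilution of DMSO stock) for 16 h at 37C. CCF4-AM substrate added 2 h at room temperature; 460/530 nm emission ratio fitted upward versus DMSO.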

The target of the next experiment is PGR (gene 5241) (UniProt P06401). In words: TOX21_PR_BLA_Followup_Antagonist_ratio: Tox21 HEK293 Progesterone Receptor (PR) Antagonism Beta-lactamase Follow-Up Assay, Ratio (AID 2283934).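 Further: PR-UAS-bla HEK293T cells stimulated with 1 nM R5020 agonist for 16 hr.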 A digest of the protocol:
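Antagonist mode used 1 nM R5020 (final) as agonist on a beta-lactamase reporter line in HEK293T cells. Activity was taken from the substrate cleavage ratio after 16 hr exposure.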

A short description of experiment [8]: TOX21_PR_BLA_Followup_Agonist_viability: Viability Assessment in the Tox21 HEK293 Progesterone Receptor (PR) Agonism Beta-lactamase Follow-Up Assay (AID 2283935).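 Further: signal loss means lower viability so actives are cytotoxic.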 A digest of the protocol: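 Multiplexed viability counter-screen: ATP-coupled luciferase signal measured after 30 min at room temperature, following 16 hr compound treatment of PR-UAS-bla HEK293T cells grown in charcoal-stripped serum.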

A short description of experiment [9]: TOX21_PR_BLA_Followup_Antagonist_viability: Viability Assessment in the Tox21 HEK293 Progesterone Receptor (PR) Antagonism Beta-lactamase Follow-Up Assay (AID 2283936).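 Further: hits lower the luminescence signal meaning cytotoxicity.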 A digest of the protocol: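 PR-UAS-bla HEK293T cells (3,000/well, 2% charcoal-stripped FBS) given compound plus R5020 agonist, 16 h at 37C. CellTiter-Glo added after bla read, 30 min at room temperature; luminescence loss indicates cytotoxicity.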

Experiment [10] can be described thus: TOX21_PR_LUC_Followup_Antagonist_viability: Viability Assessment in the Tox21 HEK293 Progesterone Receptor (PR) Antagonism Luciferase Follow-Up Assay (AID 2283940). A digest of the protocol: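 Cellular ATP, measured with luciferase-coupled CellTiter-Glo, served as the viability endpoint after HEK293-PR-A-luc cells were exposed to test compounds for 16 h at 37C.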

Experiment [11] is described as follows: TOX21_PR_LUC_Followup_Agonist_viability: Viability Assessment in the Tox21 HEK293 Progesterone Receptor (PR) Agonism Luciferase Follow-Up Assay (AID 2283941).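 Further: loss of signal means cytotoxicity so actives lower viability.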 A digest of the protocol:
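Luminescent ATP quantitation (CellTiter-Glo) serves as the read-out; a drop flags cytotoxic compounds. Cells are HEK293-PR-A-luc grown in 10% charcoal-stripped FBS, plated 3,000/well, and exposed to compound for 16 h.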

Chain of Cellular tumor antigen p53 (Homo sapiens) (P04637 whole entry, looked up): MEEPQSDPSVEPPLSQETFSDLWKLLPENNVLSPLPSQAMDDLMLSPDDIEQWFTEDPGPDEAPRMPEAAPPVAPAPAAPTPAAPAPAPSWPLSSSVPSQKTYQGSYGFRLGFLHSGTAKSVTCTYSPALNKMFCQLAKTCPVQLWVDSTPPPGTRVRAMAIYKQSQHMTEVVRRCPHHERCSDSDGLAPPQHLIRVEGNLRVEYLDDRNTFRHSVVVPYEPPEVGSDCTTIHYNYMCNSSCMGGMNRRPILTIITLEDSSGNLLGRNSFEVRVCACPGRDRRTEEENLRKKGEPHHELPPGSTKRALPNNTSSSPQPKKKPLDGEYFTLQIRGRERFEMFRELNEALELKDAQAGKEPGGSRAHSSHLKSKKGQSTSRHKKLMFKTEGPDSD
Chain of PGR (gene 5241) (P06401 whole entry, looked up): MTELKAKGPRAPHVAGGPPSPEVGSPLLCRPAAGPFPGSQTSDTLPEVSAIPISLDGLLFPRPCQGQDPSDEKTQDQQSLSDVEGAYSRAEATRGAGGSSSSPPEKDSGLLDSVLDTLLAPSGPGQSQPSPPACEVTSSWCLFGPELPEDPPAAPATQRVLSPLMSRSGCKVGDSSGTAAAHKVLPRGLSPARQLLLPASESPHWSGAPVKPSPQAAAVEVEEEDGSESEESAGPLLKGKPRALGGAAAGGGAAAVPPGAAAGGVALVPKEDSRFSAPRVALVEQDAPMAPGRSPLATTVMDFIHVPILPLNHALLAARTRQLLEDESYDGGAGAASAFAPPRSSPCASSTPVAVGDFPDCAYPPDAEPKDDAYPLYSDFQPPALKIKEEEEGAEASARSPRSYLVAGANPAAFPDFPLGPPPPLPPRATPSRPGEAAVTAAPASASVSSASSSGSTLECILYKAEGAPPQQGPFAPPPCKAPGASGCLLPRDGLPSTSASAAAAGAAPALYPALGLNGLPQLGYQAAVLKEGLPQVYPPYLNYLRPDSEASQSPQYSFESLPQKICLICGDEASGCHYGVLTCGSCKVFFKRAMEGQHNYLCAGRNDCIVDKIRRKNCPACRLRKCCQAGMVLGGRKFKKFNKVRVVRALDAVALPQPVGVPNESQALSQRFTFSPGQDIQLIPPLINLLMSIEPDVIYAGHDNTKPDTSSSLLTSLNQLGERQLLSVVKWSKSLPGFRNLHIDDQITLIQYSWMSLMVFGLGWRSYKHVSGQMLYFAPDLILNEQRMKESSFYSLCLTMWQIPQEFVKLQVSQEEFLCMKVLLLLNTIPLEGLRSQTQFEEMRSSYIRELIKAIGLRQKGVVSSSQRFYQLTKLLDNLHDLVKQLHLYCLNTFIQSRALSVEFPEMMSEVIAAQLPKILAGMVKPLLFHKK

Regarding `C=C[C@H]1CN2CC[C@H]1C[C@@H]2[C@@H](O)c1ccnc2ccccc12`, the result in experiment [1], in experiment [2], in experiment [3], in [4], in experiment [5] and in [6] was inactive. Besides, the result in [7] was inactive.

For `C[N+]1(C)[C@@H]2CC[C@H]1CC(OC(=O)c1c[nH]c3ccccc13)C2` (some centres undefined), the result in experiment [1], in experiment [2], in experiment [4], in experiment [5], in experiment [6] and in experiment [7] was inactive.

`C[C@H]1CCC[C@H](O)CCCCCc2cc(O)cc(O)c2C(=O)O1`: the outcome in experiment [1], in [3], in experiment [5], in [6], in experiment [7] and in experiment [8] was inactive. Also, the molecule was classed as inactive in [9], in experiment [10] and in experiment [11]. The half-maximal activity concentration (AC50) in experiment [3] is 74.2 µM (active); with PGR (gene 5241), 4.51 µM (active).

As for `C[C@]1(O)CC[C@H]2[C@@H]3CCC4=CC(=O)CC[C@]4(C)[C@@]3(F)[C@@H](O)C[C@@]21C`, the result (in [1]; in experiment [2]; in experiment [4]; in experiment [6]; in [7]; with PGR (gene 5241)) was inactive. The outcome in experiment [8], in [9] and in experiment [11] was inactive.

With `CN1C(=O)CN=C(c2ccccc2)c2cc([N+](=O)[O-])ccc21`, the result in [1], in experiment [3], in experiment [4], in experiment [5] and in experiment [6] was inactive.

`CC(CCc1ccccc1)NC(C)C(O)c1ccc(O)cc1` (centres undefined): the outcome in experiment [1] and in [3] was inactive.

`C=C(C#N)CCC#N`: the outcome in [1], in [2], in experiment [5], in experiment [6] and in experiment [7] was inactive.

With `Cc1nc(N)nc(N)n1`, the outcome in [1], in experiment [2], in experiment [6] and in [7] was inactive.

In the case of `C[N+](C)(C)CCOC(=O)C(O)(c1ccccc1)c1ccccc1`, the result in experiment [1], in experiment [2], in experiment [4], in experiment [6] and in experiment [7] was inactive.

Turning to `CCCN(CCCl)c1c([N+](=O)[O-])cc(C(F)(F)F)cc1[N+](=O)[O-]`, the outcome in experiment [1], in [2] and in experiment [6] was inactive.

Consider `Cc1ccc2c(c1)[C@]13CCCC[C@@H]1[C@H](C2)N(C)CC3`, for which the outcome in [1], in experiment [2] and in experiment [7] was inactive.

Consider `C=C[C@H]1CN2CC[C@H]1C[C@H]2[C@H](OC(=O)OCC)c1ccnc2ccc(OC)cc12`, for which the outcome in experiment [1], in [2], in experiment [4], in experiment [5], in [6] and in experiment [7] was inactive.

Consider `CCN(CCO)CCn1c(Cc2ccccc2)nc2c1c(=O)n(C)c(=O)n2C`, for which the outcome in experiment [1], in experiment [2], in experiment [4] and in experiment [5] was inactive.

In the case of `Cc1ccc(-c2nc3ccc(C)cn3c2CC(=O)N(C)C)cc1`, the outcome in [1], in experiment [2], in experiment [5], in experiment [6] and in experiment [7] was inactive.

As to `Nc1n[nH]c(N)n1`, the result in experiment [1], in experiment [2], in experiment [3] and in experiment [6] was inactive.

Take `C=C(Cl)CSC(=S)N(CC)CC`: the outcome in experiment [1], in experiment [2], in [3], in [5] and in experiment [7] was inactive.

With `Clc1cc(Cl)c(-c2cc(Cl)c(Cl)cc2Cl)cc1Cl`, the result in [1], in [2], in experiment [5], in experiment [6] and in experiment [7] was inactive.

A word on the AC50: it is the concentration giving half of the maximal activity seen.
